Test results: PubChem BioAssay AID1508637 (National Center for Advancing Translational Sciences (NCATS), 2021)
Inconclusive results are not listed. Values without a mark were called inactive. The source made the active and inactive calls. The call rests on the fitted dose curve; in most records, active means well fitted inhibition curve with a large enough effect; inconclusive means small, poorly fitted or top-dose-only effect; inactive means flat fitted curve, though single readings scatter. Residues, ends and D or L forms follow the SMILES beside them. *: point of attachment. Cbz = O=C(OCc1ccccc1)*

experiment: qHTS for characterization and localization of zebrafish homologs of the human ABCB1 multidrug transporter: empty vector transfected cells; details: empty vector transfected control cells, CellTiter-Glo luminescence viability, 72 h; series mostly up to 46.1 µM; activity change, negative = inhibition: at the top concentration
Source text: The zebrafish has emerged as a potential model to study the blood-brain barrier (BBB) given its similarities with mammalian systems. However, little information has been available with regard to homologous ATP-binding cassette transporters expressed at the zebrafish BBB. Two transporters that are highly expressed at the human BBB are P-glycoprotein (P-gp, encoded by the ABCB1 gene) and ABCG2 (encoded by the ABCG2 gene). In this study, we focus on characterization of P-gp homologs in the zebrafish, which has two genes that are homologous to human ABCB1 - abcb4 and abcb5. We generated stably-transfected cell lines to determine their substrate specificities. […] Zebrafish abcb4 also colocalized with claudin 5 expression in brain endothelial cells.
A high-throughput screen was performed as previously described on empty vector transfected cells, P-gp-overexpressing MDR-19 cells and cells transfected with full-length zebrafish abcb4 (ZF Abcb4) or abcb5 (ZF Abcb5). Briefly, cells were plated into 1536-well plates at a density of 500 cells/well in 5 uL media. P-gp substrate compounds (approximately 90) selected from our previous study were then added at varying concentrations using a 1536-head pin tool (Kalypsis, San Diego, CA) and plates were incubated at 37C in 5% CO2 for 72 h. CellTiter-Glo reagent (Promega) was dispensed into the wells, incubated for 5 min and luminescence was read on a ViewLux instrument (Perkin-Elmer).
Cytotoxic compounds were defined as those that yielded a curve class of -1.1, -1.2, -2.1, -2.2, -2.3, or -2.4, a maximum response of >50% and an AC50 of < 10 uM. All compounds from screening analysis were tested in Vector (empty vector control), MDR-19 (P-gp overexpressing), zebrafish abcb4 (ZF Abcb4) and abcb5 (ZF Abcb5) expression cell lines.
1. Tobie D Lee, Olivia W Lee, Kyle R Brimacombe, Lu Chen, Rajarshi Guha, Sabrina Lusvarghi, Bethilehem G Tebase, Carleen Klumpp-Thomas, Robert W Robey, Suresh V Ambudkar, Min Shen, Michael M Gottesman, Matthew D Hall. A High-Throughput Screen of a Library of Therapeutics Identifies Cytotoxic Substrates of P-glycoprotein. Mol Pharmacol. 2019, Nov;96(5):629-640.

| Compound | Potency | activity change, negative = inhibition [%] |
| --- | --- | --- |
| NC(=O)Nc1cc(-c2ccc(CN3CCOCC3)c(F)c2)sc1C(=O)N[C@H]1CCCNC1 | 469 nM (active) |  |
| Cc1ccc(C(=O)N(CCCN)C(c2nc3cc(Cl)ccc3c(=O)n2Cc2ccccc2)C(C)C)cc1 (stereo not given) | 1180 nM (active) |  |
| CN(C)c1ccc(C(=C2C=CC(=[N+](C)C)C=C2)c2ccc(N(C)C)cc2)cc1 | 590 nM (active) |  |
| CN(C)C1CCN(C(=O)c2ccc(NC(=O)Nc3nc(N4CCOCC4)nc(N4CCOCC4)n3)cc2)CC1 | 469 nM (active) |  |
| CC[C@@H]1C(=O)N(C)c2cnc(Nc3ccc(C(=O)NC4CCC(N5CCN(CC6CC6)CC5)CC4)cc3OC)nc2N1C(C)C (stereo not given in full) | 52.6 nM (active) |  |
| CCc1c(O)cc(O)c(C(=O)c2ccc(OCCN3CCOCC3)c(OC)c2)c1CC(=O)N(CCOC)CCOC | 743 nM (active) |  |
| Oc1ccc(-c2ccc(-c3cc(Nc4cccc(CNC5CC5)c4)n[nH]3)cc2)c(O)c1 | 2960 nM (active) |  |
| COCCn1c2c([n+](Cc3cnccn3)c1C)C(=O)c1ccccc1C2=O | 16.6 nM (active) |  |
| CC(C)C[C@@H](C=O)NC(=O)[C@H](CC(C)C)NC(=O)[C@H](CC(C)C)NC(=O)OCc1ccccc1 (Cbz-Leu-Leu-Leu-aldehyde) | 1320 nM (active) |  |
| CC(C)C[C@H](NC(=O)[C@@H](NC(=O)c1cccc(-c2ccccc2)n1)[C@@H](C)O)B(O)O | 74.3 nM (active) |  |
| CO[C@H]1/C=C/C=C/C=C/C[C@H](OC(=O)[C@@H](C)NC(=O)C2CCCCC2)[C@H](C)[C@@H](O)/C(C)=C/CCc2cc(O)cc(c2)NC(=O)C1 | 277 nM (active) |  |
| Cc1ccc(-c2ncn(-c3ccc(Nc4nccc(-c5cccc(N6CCOCC6)c5)n4)cc3)n2)cn1 | 3320 nM (active) |  |
| CC(=O)O[C@@H]1C[C@H](O)[C@@]23CO[C@@H](O)C1(C)[C@@H]2C[C@@H](O)[C@]1(C)[C@@H]3C(=O)[C@H](OC(C)=O)[C@@]2(C)[C@H](c3ccoc3)C[C@H]3O[C@]321 | 93.5 nM (active) |  |
| Cc1nc(Nc2n[nH]c3c2CN(C(=O)N[C@H](CN(C)C)c2ccccc2)C3(C)C)c2sccc2n1 | 41.8 nM (active) |  |
| CC(NCc1ccc2c(c1)nc(NC(=O)c1ccc(-c3cn[nH]c3)s1)n2CC(C)(C)O)C(C)(C)C (stereo not given) | 332 nM (active) |  |
| C/C=C1/NC(=O)C2CSSCCC=CC(CC(=O)NC(C(C)C)C(=O)N2)OC(=O)C(C(C)C)NC1=O (stereo not given) | 52.6 nM (active) |  |
| COc1cc2ncn(-c3cc(OCc4ccccc4C(F)(F)F)c(C(N)=O)s3)c2cc1OC | 1910 nM (active) |  |
| COc1cccc2c1C(=O)c1c(O)c3c(c(O)c1C2=O)C[C@@](O)(C(=O)CO)C[C@H]3O[C@H]1C[C@H](N)[C@@H](O)[C@H](C)O1 | 105 nM (active) |  |
| COc1cc2c(NC3CCN(C(C)C)CC3)nc(N3CCCN(C)CC3)nc2cc1OCCCN1CCCC1 | 16600 nM (active) |  |
| CCN(CC)Cc1ccc(C(=O)N(CCc2ccccc2OC)[C@@H]2CCNC2)cc1 |  | 0 |

| Compound | Potency | activity change, negative = inhibition [%] |
| --- | --- | --- |
| Cn1cc(-c2[nH]c3cc(NC(=O)[C@H](N)C4CCCCC4)cc4c3c2C=NNC4=O)cn1 | 418 nM (active) |  |
| CN(C)C1CCN(C(=O)c2ccc(NC(=O)Nc3ccc(-c4nc(N5CCOCC5)nc(N5CCOCC5)n4)cc3)cc2)CC1 | 469 nM (active) |  |
| COc1ccc(CC2C(=O)NC(C)C(=O)N(C)C3Cc4ccc(cc4)Oc4cc(ccc4OC4OC(CO)C(O)C(O)C4O)CC(C(=O)NC(C)C(=O)NC(C)C(=O)N2C)N(C)C3=O)cc1 (stereo not given) | 88.8 nM (active) |  |
| Cc1cc(N)c2ccccc2[n+]1CCCCCCCCCC[n+]1c(C)cc(N)c2ccccc21 | 5900 nM (active) |  |
| CCC1=CC2CN(C1)Cc1c([nH]c3ccccc13)[C@@](C(=O)OC)(c1cc3c(cc1OC)N(C)[C@H]1[C@@](O)(C(=O)OC)[C@H](OC(C)=O)[C@]4(CC)C=CCN5CC[C@]31[C@@H]54)C2 (stereo not given in full) | 105 nM (active) |  |
| CCN(CCCO)CCCOc1ccc2c(Nc3cc(CC(=O)Nc4cccc(F)c4)[nH]n3)ncnc2c1 |  | -7.2 |
| Cc1cc(Nc2cc(NC(=O)c3c(Cl)cccc3Cl)ccn2)nc(N)n1 | 4180 nM (active) |  |
| Cc1cc(Nc2cc(N3CCN(C)CC3)nc(Sc3ccc(NC(=O)C4CC4)cc3)n2)n[nH]1 | 6620 nM (active) |  |
| CN(C)C/C=C/C(=O)Nc1cccc(C(=O)Nc2ccc(Nc3nccc(-c4cccnc4)n3)cc2)c1 | 18700 nM (active) |  |
| Cc1[nH]c2ccccc2c1CCNCc1ccc(/C=C/C(=O)NO)cc1 | 235 nM (active) |  |
| CCn1c(-c2nonc2N)nc2c(C#CC(C)(C)O)ncc(OC[C@H]3CCCNC3)c21 | 1180 nM (active) |  |
| C[C@@]12O[C@@H](C[C@]1(O)CO)n1c3ccccc3c3c4c(c5c6ccccc6n2c5c31)CNC4=O | 2640 nM (active) |  |
| CCS(=O)(=O)c1cccc(-c2cc(C(=O)NC3CCN(C)CC3)c(C)c3[nH]c4ncc(C)cc4c23)c1 | 2350 nM (active) |  |
| N=C(N)c1ccc(OCCCCCOc2ccc(C(=N)N)cc2)cc1 | 2640 nM (active) |  |
| CC1(C)CC[C@]2(C(=O)OC3OC(CO)C(O)C(O)C3O)CC[C@]3(C)C(=CCC4[C@@]5(C)CC[C@H](OC6OC(C(=O)O)C(O)C(O)C6O)C(CO)(CO)C5CC[C@]43C)[C@@H]2C1 (stereo not given in full) | 2230 nM (active) |  |
| CC[n+]1c(-c2ccccc2)c2cc(N)ccc2c2ccc(N)cc21 | 332 nM (active) |  |
| CN(c1ncccc1CNc1nc(Nc2ccc3c(c2)CC(=O)N3)ncc1C(F)(F)F)S(C)(=O)=O | 4180 nM (active) |  |
| C#Cc1cccc(Nc2ncnc3cc(OC)c(OCCCCCCC(=O)NO)cc23)c1 | 2960 nM (active) |  |
| C=CCNC1=C2CC(C)CC(OC)C(O)C(C)/C=C(\C)C(OC(N)=O)C(OC)/C=C/C=C(\C)C(=O)NC(=CC1=O)C2=O (stereo not given) | 1480 nM (active) |  |
| C[C@@H]1O[C@@H](O[C@H]2[C@H](O)[C@@H](O)[C@H](O[C@H]3[C@H](O[C@H]4CC[C@@]5(C)C(=CC[C@@H]6C5CC[C@]5(C)[C@@H]7[C@H](C[C@@H]65)O[C@]5(CC[C@@](C)(CO[C@@H]6O[C@H](CO)[C@@H](O)[C@H](O)[C@H]6O)O5)[C@H]7C)C4)O[C@H](CO)[C@@H](O)[C@@H]3O)O[C@@H]2CO)[C@H](O)[C@H](O)[C@H]1O (stereo not given in full) | 353 nM (active) |  |
